# HepG2 tox – HepG2 cytotoxicity, counter-screen for TGF-b inhibitors | HepG2 CAGA-GFP viability, ATP luminescence, 18 h | Potency, µM (doses to about 46.1 µM), for the others: top-dose activity change, negative = cytotoxicity, hits mostly cytotoxic | actives 0.76% (n = 410,000)
#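 CellTiter-Glo luminescence gave cytotoxicity after 18 hours at 37 degrees C. The cells were HepG2 CAGA-GFP in 1% FBS DMEM, stimulated with 500 pg/mL TGF-beta after compound addition. %Activity was normalised to no-cell wells (complete cell-killing) and DMSO (no toxicity), and curves were fitted and classified.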
# DT40 TDP1 CPT – growth inhibition of DT40 Tdp1-/-;hTDP1 cells with camptothecin (screen for TDP1 inhibitors). chicken DT40 Tdp1-/-;hTDP1 cells + 20 nM CPT, ATP luminescence, 48 h. Potency, µM (titrated, usually from 46.2 µM), without a hit: top-dose activity change, negative = growth inhibition, actives largely listed as inhibitors. actives 12% (n = 420,000); note: % is set by controls: 0 for no effect and ±100 for the full control effect; nearly all actives have a fitted effect of over 55% in size
#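 Cell growth measured by CellTiter-Glo luminescence after a minimum 48 h, 37 C compound exposure with 20 nM CPT in Tdp1-knockout DT40 cells stably expressing hTDP1, seeded 400/well; qHTS titration format.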
# TGFb inhibitor – inhibitors of TGF-b signaling | Potency, µM (highest dose often 46.1 µM), for inactives: top-dose activity, negative = inhibition, most hits filed as inhibitors | HepG2 CAGA-GFP TGF-b/SMAD3 reporter, GFP fluorescence, 18 h; TGF-beta stimulated, 500 pg/mL final | AID 588855 | actives 1.2% (n = 410,000); note: % is set by controls: 0 for no effect and ±100 for the full control effect; nearly all actives have a fitted effect of over 65% in size
#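 First, reporter cells (HEPG2 CAGA-GFP) rested 2 h at 37 degrees C. Next, compounds were pinned in and TGF-beta added to 500 pg/mL final. After 18 h, GFP was imaged per cell and summed per well.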
# DT40 TDP1 no CPT – qHTS for Inhibitors of human tyrosyl-DNA phosphodiesterase 1 (TDP1): qHTS in cells in absence of CPT. DT40 Tdp1-/- hTDP1 cells, no CPT, ATP luminescence, 48 h. actives 15% (n = 420,000). Potency, µM (top dose mostly 46.2 µM), without a hit: at the top dose activity change, negative = growth inhibition, hits mostly inhibitors; note: % is set by controls: 0 for no effect and ±100 for the full control effect; nearly all actives have a fitted effect of over 55% in size
#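 Chicken DT40 Tdp1-/- cells complemented with human TDP1, screened without camptothecin (DMSO vehicle only), 400 cells/well. Compounds pin-transferred, cells incubated at 37 °C for at least 48 hr. Growth read as ATP-dependent luminescence (CellTiter-Glo, 30 min at RT).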
# HT1080NT lethal – kills 2HG-producing HT-1080-NT fibrosarcoma cells; HT-1080-NT fibrosarcoma viability, CellTiter-Glo ATP luminescence, 48 h; actives 1.6% (n = 360,000); Potency, µM (top dose mostly 46.1 µM), inactives show at the top dose activity, negative = less viability, actives largely listed as cytotoxic;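 note: NT is the 2HG producing partner of a matched IDH1 knockdown line; 0% = DMSO-treated cells and -100% = media-only wells without cells; nearly all actives have a fitted effect of over 55% in size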
#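 Compounds were tested in concentration-response format on HT-1080-NT cells for 48 hours at 37 degrees C. Cell viability came from CellTiter-Glo luminescence; curves were classified by r2, response magnitude and activity.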
# HT1080 IDH1KD tx – toxicity to HT-1080 IDH1 knockdown cells (counter line). AID 686971. HT-1080 IDH1 knockdown viability, ATP luminescence, 48 h. actives 2% (n = 360,000). Potency, µM (top dose mostly 46.1 µM), for the others: at the top dose activity, negative = toxicity, most hits filed as cytotoxic;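 note: 0% = DMSO wells and -100% = cell-free medium wells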
#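 CellTiter-Glo luminescence after 48 h compound exposure at 37 degrees C of IDH1-knockdown HT-1080 cells in 5% FBS RPMI. %Activity scaled between DMSO wells and cell-free media wells, with curves fitted and assigned curve classes.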
# * = called active by the depositor; ? = inconclusive; . = no result shown. Rows were chosen to be rich in hits. Some 17% of all compounds tested hit in one or more screens of this group. Calls come from the whole dose curve; as a rule, active = well fitted curve in the direction sought with a large enough effect; inconclusive = small, poorly fitted or top-dose-only effect, or another doubt; inactive = no such curve, though single readings can be large; an effect the other way counts as inactive or inconclusive. Potency is the fitted concentration of half-maximal effect.
SMILES,HepG2 tox,DT40 TDP1 CPT,TGFb inhibitor,DT40 TDP1 no CPT,HT1080NT lethal,HT1080 IDH1KD tx
Cc1nc(N2CCC(C)CC2)c2oc3ccccc3c2n1,-33%,?,-24%,?,?,?
O=C(c1ccc(COc2ccc(Cl)cc2Cl)o1)N1CCCC1,-49%,-30%,-10%,18µM*,-6%,-4%
Cn1cc(-c2nc3cnc(N4CCNCC4)nc3n(Cc3ccc(F)cc3)c2=O)c2ccccc21,.,5.2µM*,.,7.3µM*,.,.
CN(C(=O)CSc1nc2ccccc2n1CC(=O)N(C)C1CCCCC1)c1ccccc1,-5%,?,-13%,18µM*,.,.
CCc1cc2c(c(CC)n1)CCC(=O)N2Cc1ccc(-c2ccccc2-c2nn[nH]n2)cc1,.,10%,.,-3%,.,.
Cc1cccc(C)c1-n1nnnc1C(c1cccc2ccccc12)N1CCN(C/C=C/c2ccccc2)CC1 (stereo not drawn),2%,4.6µM*,-27%,5.8µM*,?,-27%
COc1ccc(-c2nc3ccc(C)cn3c2Cc2ccsc2)cc1OC,-26%,8.2µM*,?,7.3µM*,?,?
O=C(Nc1ccncc1)c1ccc2c(c1)OCCO2,-16%,?,-11%,?,1%,-10%
O=C(CN1CCCc2ccccc21)NC(=O)NC1CCCCC1,5%,?,?,?,0%,5%
Cc1ccc(-c2noc(C3CC(=O)N(c4ccc5c(c4)OCCO5)C3)n2)cc1 (stereo not drawn),-3%,-9%,-18%,-5%,.,.
CCOc1ccc(S(=O)(=O)N(CC(=O)NCc2cccnc2)c2ccc(C)cc2)cc1,-21%,?,-17%,?,-2%,-6%
COc1cc(C2C(=O)N(C3CCCCCC3)CC(=O)N2CCC2=CCCCC2)ccc1OC(C)C (stereo not drawn),-5%,18µM*,2%,21µM*,.,.
COC(=O)[C@@]12C[C@@H](CC(=O)N3CCCC3)C(=O)N(Cc3ccco3)C1=CCC(C)(C)C2,.,?,.,16µM*,11%,0%
COC(=O)CNC(=O)C12CC3(C)CC(C)(CC(C)(C3)C1)C2,-22%,?,-1%,?,8%,7%
CN1C(=O)c2cccc3c(S(=O)(=O)N4CCCC4C(=O)O)ccc1c23 (stereo not drawn),-7%,-19%,-19%,-15%,-4%,8%
CCOC(=S)SCC(=O)Nc1nccs1,-31%,21µM*,-33%,21µM*,-15%,?
COc1ccc(NC(=O)C2c3ccccc3OCC(=O)N2Cc2cccnc2)cc1 (stereo not drawn),.,6%,.,3%,9%,19%
O=C1c2ccc(Br)cc2C(=O)N1c1ccc(Cl)cn1,3%,-6%,1%,3%,5%,9%
COc1ccc(-c2csc(Nc3cccc(C)n3)n2)cc1C,-17%,-9%,2%,?,-23%,-11%
C[n+]1c2n(c3ccccc31)N=C(c1ccc(-c3ccccc3)cc1)CS2,-5%,0.58µM*,?,0.52µM*,?,?
CCN(CC)CCN1C(=O)C2C(C(=O)Nc3cc(C)cc(C)c3)C3C=CC2(O3)C1C(=O)NC1CCCCC1 (stereo not drawn),-11%,6%,8%,0%,-1%,-3%
